Source: PubChem (several laboratories)
TcdB GH inh: TcdB glycohydrolase inhibition | TcdB glycohydrolase enzymatic assay, plate reader | P18177 | 0.24% of 350,000 active | inhibition, % at 9.99 µM; in the data active means inhibition above about 10%
Bead autofluor: compound fluorescence in toxin protease inhibitor counterscreen; 3.1% of 360,000 active; compound autofluorescence counterscreen, microsphere flow cytometry; active compounds read high; fluorescence intensity (test concentration not listed); AID 624483; in the data active means fluorescence intensity above about 16000; inconclusive means no clear call, values can overlap the other calls
BoNT A protease: blocks Botulinum neurotoxin A light chain protease. multiplex microsphere protease substrate cleavage, flow cytometry. inhibition, % at 10 µM. 0.17% of 360,000 active. AID 588499; further: plate controls were buffer without enzyme for full effect and enzyme alone for no effect
BoNT-F LC inh: inhibitors of Botulinum neurotoxin F light chain protease | Multiplex microsphere protease cleavage assay, flow cytometry | inhibition, % at 10 µM | 0.22% of 360,000 active; in the data active means inhibition above about 35%, passing the limit was not always enough; inconclusive means no clear call, values can overlap the other calls; further: plate controls were buffer without enzyme for full effect and enzyme alone for no effect
Anthrax LF inh2: inhibitors of Bacillus anthracis lethal factor protease. P15917. multiplex microsphere protease cleavage assay, LF. inhibition, % at 10 µM. 0.12% of 360,000 active. AID 588501; further: plate controls were buffer without enzyme for full effect and enzyme alone for no effect
Numbers without * were called inactive; ? = inconclusive; . = not tested or not shown. This is one part of a sample in which hits are shown more often than they occur. Unless noted, no stated cut-off is given here; in the data, active means inhibition above about 30%; inconclusive means no clear call, values can overlap the other calls; inactive means below that.

SMILES	TcdB GH inh	Bead autofluor	BoNT A protease	BoNT-F LC inh	Anthrax LF inh2
COc1ccc(C(=O)N2C[C@H]3[C@@H](c4ccccc42)[C@@H](CO)N3C(=O)c2cccc(F)c2)cc1	0	.	.	.	.
O=C(Nc1ccccc1F)N[C@H]1CC[C@@H](CCNS(=O)(=O)c2ccccc2)O[C@@H]1CO	0	.	.	.	.
CCOc1ccccc1NC(=O)CCNS(=O)(=O)c1cccc2nonc12	14*	4848	1	2	2
CCOC(=O)c1c(C)[nH]c(C)c1C(=O)COC(=O)c1ccc(S(=O)(=O)N(CC)CC)cc1	.	16763*	?	-3	-7
C[C@@H]1CN([C@H](C)CO)C(=O)c2cccc(NC(=O)C3CCCCC3)c2O[C@@H]1CN(C)CC1CC1	0	.	.	.	.
N/C(=N\OC(=O)c1cccc(Br)c1)c1ccc(Br)cc1	.	3015	0	-7	-4
C[C@@H]1CCCCO[C@H](CN(C)S(=O)(=O)c2cccs2)[C@H](C)CN([C@H](C)CO)C(=O)c2cc(NS(C)(=O)=O)ccc2O1	0	.	.	.	.
COc1ccc2c3c(n(C)c2c1)[C@@H](CO)N(C(=O)Nc1ccc(F)cc1)CC31CCN(C)CC1	-1	.	.	.	.
O=C(NC1(C(F)(F)F)Oc2ccccc2O1)N1CCC2(CC1)OCCO2	1	21302*	-2	-2	1
COC(=O)c1ccc(/C=N/N2CCN(Cc3ccccc3)CC2)cc1	.	2784	-1	-11	-5
O=C(NCc1cccs1)c1cc(-c2cccs2)on1	1	22229*	4	6	-1
CCOC(=O)c1c(-c2ccccc2)nc2ccccn12	.	22802*	?	-1	1
Cc1cc(C)nc(N2CCCC(C(=O)NC(C)CCc3ccco3)C2)n1 (stereo unspecified)	.	23504*	?	-2	-2
O=C(NCC1CC1)[C@@H]1[C@@H](CO)[C@@H]2Cn3c(ccc(/C=C/c4ccccc4)c3=O)[C@H]1N2C(=O)C1CCC1	0	.	.	.	.
O=C(Cc1ccccc1)N1C[C@H]2[C@@H](c3ccccc31)[C@@H](CO)N2C(=O)Nc1ccc(F)cc1	4	.	.	.	.
O=C(CSc1nnc(NC2CCCCC2)s1)Nc1ccc(N2CCOCC2)cc1	-1	22057*	1	2	1
COc1cccc(NS(=O)(=O)c2ccc(NC(C)=O)cc2)c1	1	23977*	?	1	2
COc1ccc(C2C(C(C)=O)=C(O)C(=O)N2c2cccnc2)c(OC)c1 (stereo unspecified)	.	16553*	-1	-2	-4
C/C=C/c1ccc([C@H]2[C@H](CO)N(C(=O)C3CC3)C23CN(C(=O)NC(C)C)C3)cc1	-2	.	.	.	.
Fc1ccccc1N1CCN(Cc2ccc3c(c2)OCO3)CC1	.	21279*	4	3	0
CCc1cc(/C(Cc2ccccn2)=N\O)c(O)cc1O	15*	18010*	?	-14	-2
CCOC(=O)C(C(=O)OCC)c1cc(Br)c2noc3c2c1C(=O)c1ccccc1-3	.	3932	68*	-6	58*
COc1ccc(C#Cc2ccc([C@@H]3[C@@H](CO)N4C(=O)CN(C(=O)c5cccnc5)C[C@@H]34)cc2)cc1	-1	.	.	.	.
CCOC(=O)c1c(-c2ccccc2Cl)cn2ccccc12	.	21999*	2	3	-8
COC(=O)c1ccc(OC(=O)c2ccc(OC)c(OC)c2)c(OC)c1	.	2826	0	-1	-2
SMILES	TcdB GH inh	Bead autofluor	BoNT A protease	BoNT-F LC inh	Anthrax LF inh2
CO[C@H]1CN(C)C(=O)c2ccc(NC(C)=O)cc2OC[C@H](C)N(Cc2ccc(F)cc2)C[C@@H]1C	1	.	.	.	.
O=C(Nc1ccccc1C(F)(F)F)C1CC(=O)N(c2ccccc2F)C1 (stereo unspecified)	.	21214*	4	4	-9
COc1ccccc1-n1c(CCC(=O)O)ccc1-c1ccccc1	11*	4225	2	-1	-8
CN(C)S(=O)(=O)c1ccc(C(=O)NCc2ccc3[nH]c4c(c3c2)CCCC4)cc1	1	5417	0	-9	0
CCOC(=O)C1=C(C)N=C2SC(C(=O)OC)=CC(=O)N2C1c1cccc(OC)c1 (stereo unspecified)	.	19879*	0	-4	-2
CC(NS(C)(=O)=O)C(c1cccs1)N1CCN(C)CC1 (stereo unspecified)	.	16401*	0	2	-3
Cc1ccc(CSCc2nc3ccccc3[nH]2)cc1	2	3450	0	-4	-3
O=C1CN(S(=O)(=O)c2ccccc2)C[C@H]2[C@H](c3ccc(C#CCc4ccccc4)cc3)[C@H](CO)N12	0	.	.	.	.
COc1cc([N+](=O)[O-])cc(CN2CCCCC2)c1O	2	16919*	?	-4	-4
Cn1cc(C(CO)Cc2ccccc2)c2ccccc21 (stereo unspecified)	20*	3861	0	-1	-6
COCCn1c(COc2ccc(Cl)cc2)nnc1SCC(N)=O	1	22516*	2	3	-1
Cc1ccc(NS(=O)(=O)c2cccc(C(=O)NCC(c3cccs3)N(C)C)c2)cc1 (stereo unspecified)	2	4015	-1	-4	-1
O=C(NCCN1CCOCC1)c1cc(-c2ccco2)on1	.	17211*	-4	-7	-6
CCN1CNC(=S)N(c2cccc(C)c2C)C1	.	20115*	?	-3	-2
O=C(CNC(=O)c1ccccc1F)OC(C(=O)Nc1cc(C(F)(F)F)ccc1Cl)c1ccccc1 (stereo unspecified)	.	22099*	2	4	0
Cc1ccc(CSc2nnc(-c3cccs3)n2C)cc1	.	13667	0	-10	-1
C[C@@H]1CCCCO[C@H](CN(C)Cc2ccccc2)[C@H](C)CN([C@@H](C)CO)C(=O)c2cc(NC(=O)Nc3ccc(F)cc3)ccc2O1	1	.	.	.	.
CNC(=O)CN(C)S(=O)(=O)c1ccc(F)cc1	.	23131*	?	2	-1
C[C@@H]1CN([C@H](C)CO)C(=O)Cc2cc(NC(=O)Cn3cnnn3)ccc2O[C@@H]1CN(C)S(=O)(=O)c1cccs1	2	.	.	.	.
Cc1ccc(-c2nnc(SCC(=O)NNC(=O)COc3cccc(C)c3)n2C)cc1	.	22497*	0	1	2
CNC(=O)C(C)NS(=O)(=O)c1ccc(F)cc1 (stereo unspecified)	.	21451*	-4	-5	-1
CCc1ccc(OCC(=O)Nc2cc(S(=O)(=O)CC)ccc2O)cc1	1	17897*	4	4	0
O=[N+]([O-])c1ccc2nc(-c3ccc(Cl)cc3)[nH]c2c1	5	2607	1	-9	-2
